High-throughput results from PubChem.
An excerpt weighted towards active compounds, which were near 3.1% of everything screened.
TRPM1 prom inh: inhibitors of MITF-driven TRPM1 promoter in melanoma cells. hit rate 0.83% among 330,000. inhibition, % at 12.5 µM. AID 488899. SK-MEL-5 TRPM1 promoter luciferase, 24 h;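 active means mean inhibition across replicates of 60% or more, whatever share of single replicates reaches that level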
ABHD5 PLIN5 PPI: ABHD5-PLIN5 protein interaction inhibition | hit rate 0.78% among 360,000 | inhibition, % at 4 µM | AID 602281 | Split G. princeps luciferase complementation, luminescence, 4 h;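 active means inhibition above the mean inhibition across every tested compound plus 3 SD, cut at about 22% in these data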
CF NFkB block: cystic fibrosis NF-kB activation inhibition. KKLEB NF-kB-GFP reporter, PAF-induced, GFP fluorescence overnight. inhibition, % at 5 µM. hit rate 0.86% among 360,000;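 active means at least 50% inhibition at 5 µM, scaled per plate between neutral and stimulator controls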;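 further: PAF is a Pseudomonas aeruginosa culture filtrate used as stimulus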
HIF-2a inh: blocks HIF-2a reporter activity. AID 624352. hit rate 0.72% among 360,000. inhibition, % at 18.8 µM. 786-0 RCC cells HIF-2a reporter, luciferase luminescence, overnight;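 active means inhibition of the luminescence signal of 40% or more relative to plate controls, in a single-dose primary screen at 18.75 µM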
KKLEB cytotox: counter-screen for CF NF-kB inhibitors: cytotoxicity. AID 602141. activity change (cytotoxicity), % at 5 µM. hit rate 0.36% among 360,000. KKLEB CF airway cells viability, ATPlite luminescence, overnight; active compounds read low; cells stimulated with P. aeruginosa culture filtrate;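 active means corrected activity change at or below -50% at 5 µM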
Peg3 prom inh: inhibitors of Peg3 promoter | HeLa PEG-Prom luciferase reporter, luminescence, overnight | inhibition, % at 20 µM | hit rate 1.7% among 360,000 | AID 588405;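 active means inhibition of at least 50% at 20 µM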
ABHD5-PLIN5 conf: ABHD5-PLIN5 interaction inhibition, confirmed; AID 651612; inhibition, % at 4 µM; shares compounds with ABHD5 PLIN5 PPI; biochemical ABHD5-PLIN5 interaction, luminescence; hit rate 67% among 2,200; in the data active means inhibition above about 23%
HNF4 split-luc: HNF4 split-luciferase signal hit, counter-screen; AID 651674; hit rate 77% among 2,200; HNF4 dimerization, luminescence, biochemical; shares compounds with ABHD5 PLIN5 PPI; inhibition, % at 4 µM;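 active means mean inhibition across replicate wells exceeding the computed hit threshold, cut at about 13% in these data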;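 further: light from luciferase halves that rejoin when HNF4 fusion proteins dimerize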
Target sequence (P41235 whole entry, looked up, the tested form may be a part): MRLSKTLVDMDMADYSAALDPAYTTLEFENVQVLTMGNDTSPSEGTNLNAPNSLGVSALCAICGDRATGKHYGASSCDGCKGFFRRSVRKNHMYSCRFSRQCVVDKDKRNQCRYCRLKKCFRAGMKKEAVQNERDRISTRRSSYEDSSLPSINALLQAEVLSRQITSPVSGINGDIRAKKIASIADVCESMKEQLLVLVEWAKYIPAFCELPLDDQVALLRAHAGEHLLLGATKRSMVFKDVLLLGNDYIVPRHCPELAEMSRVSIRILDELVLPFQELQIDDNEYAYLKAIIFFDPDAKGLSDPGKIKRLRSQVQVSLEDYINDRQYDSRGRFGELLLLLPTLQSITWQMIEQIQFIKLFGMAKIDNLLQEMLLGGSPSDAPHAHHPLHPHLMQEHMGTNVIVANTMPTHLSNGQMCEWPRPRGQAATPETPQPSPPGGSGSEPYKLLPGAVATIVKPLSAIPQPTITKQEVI
Hits are given with their value; - = inactive; . = no result shown; ! = not active in a repeat.

SMILES	TRPM1 prom inh	ABHD5 PLIN5 PPI	CF NFkB block	HIF-2a inh	KKLEB cytotox	Peg3 prom inh	ABHD5-PLIN5 conf	HNF4 split-luc
CC(=O)OCC(=O)[C@@]1(O)CC[C@H]2[C@@H]3CCC4=CC(=O)CC[C@]4(C)[C@H]3C(=O)C[C@@]21C	-	-	-	-	-	-	.	.
Cc1cc(C(F)(F)F)nn1Cc1ccc(C(=O)NCc2ccco2)o1	-	23.2	-	-	-	-	29.0	22.6
Cc1ccc(C)c(S(=O)(=O)N2CCN(Cc3cc4c(cc3O)OCO4)CC2)c1	-	25	-	-	-	-	35	65
CCCn1c(=NC(=O)c2ccco2)c(C(=O)OCC)cc2c(=O)n3ccccc3nc21	-	41	-	-	-	-	-	27
C#CCOCCOCCOCCNc1nc(N2CCN(C(=O)CCCCCCCCCCNC(=O)Cn3cc(C[C@@H](C)O)nn3)CC2)nc(N2CCN(C(=O)CCCCCCCCCCNC(=O)[C@H](CCCCN)n3cc(CCCC(=O)O)nn3)CC2)n1	-	36	-	-	-	-	-	14
CN(C)c1ccc(C=C2C=C(c3ccccc3)OC2=O)cc1	.	-	-	-	-	-	.	.
c1coc(-c2nc3ccccc3nc2-c2ccco2)c1	-	34.0	-	-	-	-	93.3	85.6
Cc1ccc(C(=O)/C=C/c2ccc(F)cc2)o1	-	42	-	-	-	-	62	47
COC(=O)C1=CO[C@@H](O[C@@H]2O[C@H](CO)[C@@H](O)[C@H](O)[C@H]2O)C2C1C=C[C@@]2(O)CO (stereo not given in full)	-	-	-	-	-	-	.	.
c1ccc(CCC2CCCCN2Cc2nc(-c3ccc4c(c3)OCO4)no2)nc1 (stereo not given)	-	-	-	-	-	-	.	.
N=c1c(S(=O)(=O)c2ccccc2)cc2c(=O)n3ccccc3nc2n1Cc1ccco1	-	25	-	-	-	-	-	25
Cc1c(Cl)cccc1NC(=O)Cn1cnc(S(=O)(=O)N2CCCC2)c1	-	-	-	-	-	-	.	.
COc1ccc(C(=O)/C=C/c2ccccc2)c(O)c1	.	29.7	-	-	-	-	65.5	47.2
O=C(COC(=O)COc1ccccc1F)NC1CC1	-	-	-	-	-	-	.	.
Cc1cccc(C)c1NC(=O)C(=O)NCC1CCCN1S(=O)(=O)c1cccs1 (stereo not given)	-	-	-	-	-	-	.	.
CCOC(=O)COc1ccc(Br)cc1/C=C\c1[nH]c(=O)[nH]c(=O)c1[N+](=O)[O-]	-	64.4	-	-	-	-	84.6	94.1
NS(=O)(=O)c1ccc(CCNC(=O)CCc2nc3ccccc3s2)cc1	-	-	-	-	-	-	.	.
Cc1ccc2nc(-c3ccncc3)cc(C(=O)NCc3ccccc3F)c2c1	-	-	-	-	-	-	.	.
CCCCCCCCCC[n+]1cccc2c3ccccc3ccc21	101	27	-	-	-50	75	-	-
CC(O)(c1cccnc1)c1nc(/C=C/c2ccccc2)cs1 (stereo not given)	.	-	-	-	-	-	.	.
O=S(=O)(/N=S1\CC=CCN1S(=O)(=O)c1ccccc1)c1ccccc1 (stereo not given)	-	92	-	-	-	-	-	85
Cc1cccnc1C(c1ccc(F)cc1)N(C)C(=O)C1CCN(CCCOc2ccc(F)cc2)CC1 (stereo not given)	.	-	-	-	-	-	.	.
COC(C[C@H]1O[C@H]1[C@H](O)[C@@H](C)OCc1ccccc1)OC	-	-	-	-	-	-	.	.
CCOC(=O)c1nn(-c2ccccc2)c(=O)c2c(N)scc12	-	25	-	-	-	-	-	95
CCCCCn1nc(C(=O)OCc2nnc(-c3ccccc3)o2)c2ccccc2c1=O	-	-	-	-	-	-	.	.
SMILES	TRPM1 prom inh	ABHD5 PLIN5 PPI	CF NFkB block	HIF-2a inh	KKLEB cytotox	Peg3 prom inh	ABHD5-PLIN5 conf	HNF4 split-luc
Cc1ccc(C(=O)NC(=S)NCC2CCCO2)cc1Br (stereo not given)	-	-	-	-	-	-	.	.
O=C(NCc1ccc2c(c1)OCO2)c1nc(S(=O)(=O)Cc2ccccc2)ncc1Cl	-	54	84	-	-	106	87	106
CCN(C(=O)CN1C(=O)S/C(=C\C=C\c2ccccc2)C1=O)C1CCS(=O)(=O)C1 (stereo not given)	-	56.4	-	-	-	-	-	22.0
COc1cccc(/C=N/n2cnc3cc(C)c(C)cc32)c1OC	-	-	-	-	-	-	.	.
COc1ccc(N=C2NC(=O)/C(=C\c3ccco3)S2)cc1	-	-	-	-	-	-	.	.
CCC(C(=O)OCC(=O)Nc1ccc2[nH]c(=O)[nH]c2c1)c1ccccc1 (stereo not given)	-	-	-	-	-	-	.	.
Cc1ccc(S(=O)(=O)NCCC(=O)N2CCC(C)CC2)cc1	-	-	-	-	-	-	.	.
O=C(Nc1cccc(F)c1)/C(=C\c1ccco1)NC(=O)c1ccco1	-	27	-	-	-	-	-	-
CC(C)(C)n1nnnc1C(c1ccccc1)N1CCN(CCN2CCOCC2)CC1 (stereo not given)	.	-	.	-	.	.	.	.
FC(F)(F)c1cccc(NC(=S)N(CCCN2CCCC2)Cc2cccn2Cc2ccc(Cl)cc2)c1	-	42	-	-	-	106	-	-
CCN(CC)S(=O)(=O)c1cc(NC(=O)CSc2nnc(N)s2)ccc1C	-	-	-	-	-	-	.	.
O=C(O)c1ccccc1-c1c2cc(I)c(=O)c(I)c-2oc2c(I)c(O)c(I)cc12	-	30!	-	-	-	-	-	-
C#CCOCCOCCOCCNc1nc(N2CCN(C(=O)CCCCCCCCCCNC(=O)[C@H]([C@@H](C)CC)n3cc(CCCCCN)nn3)CC2)nc(N2CCN(C(=O)CCCCCCCCCCNC(=O)[C@H](CCCCN)n3cc(CCCC(=O)O)nn3)CC2)n1	-	39	-	-	-	-	-	-
COc1ccc(C(=O)Nc2cccc(OC)c2)cc1	-	-	-	-	-	-	.	.
CCCOC(=O)CSc1nnc(-c2cc(OC)c(OC)c(OC)c2)o1	-	74	-	-	-	-	-	-
COc1cc2nc(SCc3ccc(Cl)cc3Cl)n(Cc3cccs3)c(=N)c2cc1OC	-	-	-	-	-	-	.	.
C/C(=C/C(=O)Nc1cccc(F)c1)N1CCCC1	-	-	-	-	-	-	.	.
CCOc1cc(/C=C2/COc3ccccc3C2=O)ccc1OCC(=O)N(C)C	-	25	-	-	-	-	71	67
COc1ccc(NC(=O)C2(C)Cc3c(-c4ccc(C(N)=O)cc4)ccnc3O2)cc1OC (stereo not given)	.	-	-	-	-	-	.	.
COc1ccc(NC(=S)N(CCCN2CCCC2)Cc2cccn2Cc2ccc(Cl)cc2)cc1Cl	-	31	-	-	-	103	-	-
COc1cc(C(=O)O/N=C(\N)Cc2ccc([N+](=O)[O-])cc2)cc(OC)c1OC	.	-	-	-	-	-	.	.
COc1ccc(C(NC(=O)C(C)C)c2c(O)ccc3ccccc23)cc1OC (stereo not given)	-	-	-	-	-	-	.	.
O=C(NCCNC(=O)c1ccccc1F)c1ccco1	-	-	-	-	-	-	.	.
CCOCCCn1c(=NC(=O)c2ccco2)c(C(=O)OCC)cc2c(=O)n3cccc(C)c3nc21	-	27	-	-	-	-	-	30
O=C(/C=C/c1ccc(O)c(O)c1)c1ccccc1O	-	-	-	-	-	-	.	.
COc1cc(NC(=O)COC(=O)CCOc2ccc(C)cc2)cc(OC)c1	-	-	-	-	-	-	.	.
